Inconclusive results are not listed. Active and inactive are the calls of the source. The call rests on the fitted dose curve; in most records, active means well fitted inhibition curve with a large enough effect; inconclusive means small, poorly fitted or top-dose-only effect; inactive means flat fitted curve, though single readings scatter.
Tests used:
Experiment in all cases: Cytotoxic Profiling of Annotated Libraries Using Quantitative High-Throughput Screening (AID 1296008); further: nearly all actives have a fitted effect of over 60% in size
Conditions in all cases: Five cell lines viability, CellTiter-Glo ATP luminescence, 48-72 h; max response: hits give low values
HEK293 = system: HEK293
Method in brief: (§1)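 Cells exposed to compounds for 48 or 72 hr at 37 degrees Celsius. Viability read as ATP-coupled luminescence with CellTiter-Glo after 10 min at room temperature.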

HaCat = system: HaCat
Method in brief: as §1

KB-3-1 = system: KB-3-1
Method in brief: as §1

NIH3T3 = system: NIH3T3
Method in brief: as §1

Measured: max response
On the % scale 0 is the no-effect control and ±100 the full control effect.

CC1(C=O)CC[C@]2(C(=O)O[C@@H]3O[C@H](CO)[C@@H](O)[C@H](O)[C@H]3O)CC[C@]3(C)C(=CCC4[C@@]5(C)C[C@H](O)[C@H](O[C@@H]6OC[C@@H](O)[C@H](O)[C@H]6O)[C@@](C)(CO)C5CC[C@]43C)C2C1 (stereo partly specified)
inactive: HEK293 -6.07% | HaCat -0.307% | KB-3-1 | NIH3T3 -1.18%

CC1=C(/C=C/C(C)=C\C=C\C(C)=C/C(=O)O)C(C)(C)CCC1
inactive: HEK293 0.159% | HaCat -22.2% | KB-3-1 | NIH3T3 0.69%

Cc1cc2c(c(=O)[nH]1)OC(C(O)CC(C)C)O2 (stereo unspecified)
inactive: HEK293 -7.89% | HaCat -1.41% | KB-3-1 -1.2% | NIH3T3 -0.186%

O=C(CCc1nnc2n(Cc3ccc(Cl)cc3)c(=O)c3ccccc3n12)NCCC1=CCCCC1
inactive: HEK293 -12.9% | HaCat 3.41% | KB-3-1 -11.9% | NIH3T3 1.28%

Cc1cc(C(N)=O)ccc1-n1c(CCC(=O)O)ccc1-c1ccc(-n2ccnc2)cc1
inactive: HEK293 -3.97% | HaCat -1.63% | KB-3-1 7.2% | NIH3T3 -2.74%

Cc1ccc(-c2ccc3c(ccc4sc5c(c43)NC[C@@H](C)NC5=O)n2)cn1
inactive: HEK293 -21.3% | HaCat -8.25% | KB-3-1 | NIH3T3 -0.392%

COc1ccc(N2CCOCC2)c2sc(NC(=O)N3CCC(C)(O)CC3)nc12
inactive: HEK293 -6.66% | HaCat 3.93% | KB-3-1 | NIH3T3 -12%

CC1(C)CC[C@]2(C(=O)O)[C@H](O)C[C@]3(C)C(=CCC4[C@@]5(C)CC[C@H](O[C@@H]6O[C@H](CO[C@@H]7OC[C@H](O)[C@H](O)[C@H]7O[C@@H]7OC[C@@H](O)[C@H](O)[C@H]7O)[C@@H](O)[C@H](O)[C@H]6O[C@@H]6O[C@H](CO)[C@@H](O)[C@H](O)[C@H]6O)C(C)(C)C5CC[C@]43C)[C@@H]2C1 (stereo partly specified)
inactive: HEK293 -1.49% | HaCat -11.7% | KB-3-1 4.84% | NIH3T3 -6.3%

COc1cc(O)cc(/C=C/c2ccc(O[C@@H]3O[C@H](CO)[C@@H](O)[C@H](O)[C@H]3O)cc2)c1
inactive: HEK293 -4.02% | HaCat 0.534% | KB-3-1 | NIH3T3 4.58%
